Compounds without any hit were thinned out: in the full panel of roughly 79,000, 15% have a hit. The source made the active and inactive calls. No stated cut-off is given here; in the data, active means growth inhibition above about 70%; inactive means the rest.
Experiments:
[1] = NCI Yeast Anticancer Drug Screen. Data for the rad52 strain (AID 147);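 further: 0% = growth of vehicle-treated control cultures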; conditions: S. cerevisiae rad52 mutant growth inhibition, stronger effect = higher value
In short: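 DNA repair-defective yeast; compound exposure; growth scored against vehicle controls.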

[2] = NCI Yeast Anticancer Drug Screen. Data for the wt1 strain (AID 149);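 further: 0% = growth of vehicle-treated wt1 cultures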; conditions: S. cerevisiae wt1 strain (SPY 50644) growth inhibition, stronger effect = higher value
In short: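 Each compound is tested on wt1 yeast and the loss of growth versus vehicle gives the inhibition value.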

[3] = NCI Yeast Anticancer Drug Screen. Data for the rad50EPP+ strain (AID 151);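 further: 0% = growth of vehicle-treated control cultures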; conditions: S. cerevisiae rad50 mutant strain, stronger effect = higher value
In short: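 rad50EPP+ yeast treated with test compounds. Readout: growth vs vehicle control.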

[4] = NCI Yeast Anticancer Drug Screen. Data for the mgt1 strain (AID 153); conditions: S. cerevisiae mgt1 mutant growth inhibition, stronger effect = higher value
In short: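 Growth inhibition relative to vehicle controls was scored for the mgt1 yeast strain after compound exposure.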

[5] = NCI Yeast Anticancer Drug Screen. Data for the rad50 strain (AID 155);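 further: 0% = growth of vehicle-only cultures of the same strain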; conditions: S. cerevisiae rad50 strain growth inhibition, stronger effect = higher value
In short: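 Vehicle-treated cultures provide the reference for the growth inhibition reported for compound-exposed, repair-deficient yeast.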

[6] = NCI Yeast Anticancer Drug Screen. Data for the rad14 strain (AID 159);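 further: 0% = growth of vehicle-treated control cultures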; conditions: S. cerevisiae rad14 strain growth inhibition, stronger effect = higher value
In short: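 Inhibition of growth is reported for a repair-deficient yeast mutant following compound treatment, calculated relative to cultures that received vehicle.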

[7] = NCI Yeast Anticancer Drug Screen. Data for the sgs1 mgt1 strain (AID 161);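 further: 0% = growth of cultures given vehicle only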; conditions: S. cerevisiae sgs1 mgt1 strain, stronger effect = higher value
In short: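 Yeast cells carrying a defined DNA-repair defect were exposed to test compounds. Growth inhibition was measured relative to vehicle-treated controls.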

[8] = NCI Yeast Anticancer Drug Screen. Data for the CLN2oe strain (AID 163);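 further: 0% = growth of vehicle-only control cultures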; conditions: S. cerevisiae CLN2oe strain, stronger effect = higher value
In short: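 Compound-treated yeast; growth vs vehicle ctrl = % inhibition. Genetically altered strain (cell-cycle control).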

[9] = NCI Yeast Anticancer Drug Screen. Data for the cln2 rad14 strain (AID 165);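 further: 0% = growth equal to vehicle treated cultures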; conditions: S. cerevisiae cln2 rad14 strain, stronger effect = higher value
In short: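 Growth inhibition, relative to vehicle-treated controls, is the read-out. The test organism is a yeast strain with defined genetic alterations, cln2 rad14.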

[10] = NCI Yeast Anticancer Drug Screen. Data for the bub3 strain (AID 167); conditions: S. cerevisiae bub3 mutant strain, stronger effect = higher value
In short: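 Mutant yeast screening strain plus compound; vehicle-treated cultures serve as the 0% inhibition reference.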

[11] = NCI Yeast Anticancer Drug Screen. Data for the wt2 strain (AID 169); conditions: S. cerevisiae wt2 strain growth inhibition, stronger effect = higher value
In short: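 Compound exposure of yeast; growth compared with vehicle controls; inhibition reported.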

[12] = NCI Yeast Anticancer Drug Screen. Data for the sgs1 strain (AID 173);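 further: 0% = growth of vehicle-only control cultures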; conditions: S. cerevisiae sgs1 mutant, stronger effect = higher value
In short: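 Compounds applied to genetically altered yeast; growth compared with vehicle-treated cultures to give % inhibition.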

[13] = NCI Yeast Anticancer Drug Screen. Data for the mlh1 rad18 strain (AID 175); conditions: S. cerevisiae mlh1 rad18 strain growth inhibition, stronger effect = higher value
In short: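 Cells of a genetically altered yeast strain, deficient in DNA damage repair, were treated with compound. Their growth was then compared with that of vehicle-treated cultures to give inhibition.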

[14] = NCI Yeast Anticancer Drug Screen. Data for the rad18 strain (AID 177); conditions: S. cerevisiae rad18 mutant growth inhibition, stronger effect = higher value
In short: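 Compounds are applied to a repair-deficient yeast strain, and growth is compared with that of vehicle-treated cultures to give percent inhibition.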

[15] = NCI Yeast Anticancer Drug Screen. Data for the mec2-1 strain (AID 157); conditions: S. cerevisiae mec2-1 strain, stronger effect = higher value
In short: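 Growth inhibition is read against vehicle-treated controls after compound exposure of the mec2-1 yeast strain, which is defective in DNA damage repair or cell cycle control.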

[16] = NCI Yeast Anticancer Drug Screen. Data for the mlh1 strain (AID 171);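 further: 0% = growth of vehicle-treated control cultures of the same strain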; conditions: S. cerevisiae mlh1 strain growth inhibition, stronger effect = higher value
In short: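 Compounds are applied to a genetically altered yeast strain, and its growth is compared with that of vehicle-treated cultures to give percent inhibition.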

[17] = at 5.0 µM (retest, dose inferred, filed as 0.5)
[18] = at 50.0 µM (retest, dose inferred, filed as 5.0)

Measured: growth inhibition

O=c1ccc2ccccc2c2ccccc12
inactive: [1]; at 1.2 µM -49% | [1]; at 3.7 µM -33% | [1]; at 11.0 µM 52% | [2]; at 1.2 µM -17% | [2]; at 3.7 µM 18% | [3]; at 1.2 µM -4% | [3]; at 3.7 µM 13% | [3]; at 11.0 µM 46% | [4]; at 1.2 µM 3% | [4]; at 3.7 µM 21% | [5]; at 1.2 µM -13% | [5]; at 3.7 µM 7% | [5]; [17] -2% | [5]; at 11.0 µM 66% | [6]; at 1.2 µM -9% | [6]; at 3.7 µM 1% | [6]; at 11.0 µM 63% | [7]; [17] 6% | [8]; at 1.2 µM 20% | [8]; at 3.7 µM 25% | [9]; [17] 5% | [10]; at 1.2 µM 5% | [10]; at 3.7 µM 47% | [10]; [17] 50% | [11]; at 1.2 µM -27% | [11]; at 3.7 µM 2% | [11]; at 11.0 µM 69% | [12]; at 1.2 µM -2% | [12]; at 3.7 µM 12% | [12]; at 11.0 µM 69% | [13]; [17] 39% | [14]; at 1.2 µM -4% | [14]; at 3.7 µM -3%
active: [1]; at 33.0 µM 97% | [1]; at 100.0 µM 99% | [2]; at 11.0 µM 76% | [2]; at 33.0 µM 98% | [2]; at 100.0 µM 99% | [3]; at 33.0 µM 95% | [3]; at 100.0 µM 99% | [4]; at 11.0 µM 79% | [4]; at 33.0 µM 99% | [4]; at 100.0 µM 99% | [5]; at 33.0 µM 97% | [5]; [18] 98% | [5]; at 50.0 µM 90.9% | [5]; at 100.0 µM 97% | [6]; at 33.0 µM 98% | [6]; at 100.0 µM 97% | [7]; [18] 98% | [7]; at 50.0 µM 91.6% | [8]; at 11.0 µM 87% | [8]; at 33.0 µM 100% | [8]; at 100.0 µM 100% | [9]; [18] 99% | [9]; at 50.0 µM 90.4% | [10]; at 11.0 µM 88% | [10]; at 33.0 µM 98% | [10]; [18] 99% | [10]; at 50.0 µM 90.6% | [10]; at 100.0 µM 98% | [11]; at 33.0 µM 98% | [11]; at 100.0 µM 99% | [12]; at 33.0 µM 98% | [12]; at 100.0 µM 98% | [13]; [18] 99% | [13]; at 50.0 µM 90.9% | [14]; at 11.0 µM 76% | [14]; at 33.0 µM 97% | [14]; at 100.0 µM 97%

CCCCCOC(=S)SC(=O)OCC
active: [1]; at 100.0 µM 94% | [4]; at 100.0 µM 92% | [5]; at 33.0 µM 84% | [5]; [18] 95% | [5]; at 50.0 µM 98% | [5]; at 100.0 µM 95% | [15]; [18] 95% | [15]; at 50.0 µM 98.5% | [15]; at 100.0 µM 86% | [7]; [18] 97% | [7]; at 50.0 µM 97.7% | [10]; at 33.0 µM 82% | [10]; [18] 96% | [10]; at 50.0 µM 96.8% | [10]; at 100.0 µM 94% | [11]; at 100.0 µM 90% | [16]; at 100.0 µM 95% | [12]; at 33.0 µM 90% | [12]; at 100.0 µM 97% | [13]; [18] 96% | [13]; at 50.0 µM 96.6% | [14]; at 33.0 µM 90% | [14]; at 100.0 µM 98%
inactive: [1]; at 1.2 µM 0% | [1]; at 3.7 µM 7% | [1]; at 11.0 µM 27% | [1]; at 33.0 µM 63% | [2]; at 1.2 µM -4% | [2]; at 3.7 µM -1% | [2]; at 11.0 µM 8% | [2]; at 33.0 µM 35% | [2]; at 100.0 µM 64% | [3]; at 1.2 µM -3% | [3]; at 3.7 µM 9% | [3]; at 11.0 µM 18% | [3]; at 33.0 µM 30% | [3]; at 100.0 µM 36% | [4]; at 1.2 µM -4% | [4]; at 3.7 µM -2% | [4]; at 11.0 µM 6% | [4]; at 33.0 µM 37% | [5]; at 1.2 µM 1% | [5]; at 3.7 µM 32% | [5]; [17] 20% | [5]; at 11.0 µM 51% | [15]; at 1.2 µM -3% | [15]; at 3.7 µM 3% | [15]; [17] 27% | [15]; at 11.0 µM 26% | [15]; at 33.0 µM 48% | [7]; [17] 33% | [8]; at 1.2 µM -7% | [8]; at 3.7 µM -6% | [8]; at 11.0 µM -7% | [8]; at 33.0 µM 1% | [8]; at 100.0 µM 30% | [10]; at 1.2 µM 2% | [10]; at 3.7 µM 6% | [10]; [17] 55% | [10]; at 11.0 µM 40% | [11]; at 1.2 µM -4% | [11]; at 3.7 µM 6% | [11]; at 11.0 µM 4% | [11]; at 33.0 µM 39% | [16]; at 1.2 µM -1% | [16]; at 3.7 µM 2% | [16]; at 11.0 µM 14% | [16]; at 33.0 µM 63% | [12]; at 1.2 µM -3% | [12]; at 3.7 µM 4% | [12]; at 11.0 µM 45% | [13]; [17] 43% | [14]; at 1.2 µM -5% | [14]; at 3.7 µM 5% | [14]; at 11.0 µM 33%

CCCCN(CCCC)C(=O)/C=C/c1ccccc1
inactive: [1]; at 1.2 µM -12% | [1]; at 3.7 µM -9% | [1]; at 11.0 µM -11% | [1]; at 33.0 µM 18% | [2]; at 1.2 µM 0% | [2]; at 3.7 µM 3% | [2]; at 11.0 µM 11% | [2]; at 33.0 µM 10% | [3]; at 1.2 µM -7% | [3]; at 3.7 µM -20% | [3]; at 11.0 µM -2% | [3]; at 33.0 µM 14% | [3]; at 100.0 µM 33% | [4]; at 1.2 µM -4% | [4]; at 3.7 µM -9% | [4]; at 11.0 µM -5% | [4]; at 33.0 µM -1% | [4]; at 100.0 µM 48% | [5]; at 1.2 µM -15% | [5]; at 3.7 µM -12% | [5]; [17] 5% | [5]; at 11.0 µM -10% | [5]; at 33.0 µM 15% | [15]; at 1.2 µM -5% | [15]; at 3.7 µM -5% | [15]; [17] -1% | [15]; at 11.0 µM -6% | [15]; at 33.0 µM -4% | [7]; [17] 4% | [8]; at 1.2 µM -9% | [8]; at 3.7 µM -6% | [8]; at 11.0 µM -23% | [8]; at 33.0 µM -9% | [8]; at 100.0 µM 43% | [9]; [17] 7% | [9]; [18] 20% | [9]; at 50.0 µM 68% | [10]; at 1.2 µM -2% | [10]; at 3.7 µM 10% | [10]; [17] 18% | [10]; at 11.0 µM 21% | [10]; at 33.0 µM 33% | [11]; at 1.2 µM 6% | [11]; at 3.7 µM -4% | [11]; at 11.0 µM 12% | [11]; at 33.0 µM 47% | [16]; at 1.2 µM -9% | [16]; at 3.7 µM -4% | [16]; at 11.0 µM -5% | [16]; at 33.0 µM 18% | [12]; at 1.2 µM -17% | [12]; at 3.7 µM -6% | [12]; at 11.0 µM 8% | [12]; at 33.0 µM 33% | [13]; [17] -3% | [14]; at 1.2 µM -6% | [14]; at 3.7 µM -9% | [14]; at 11.0 µM -3% | [14]; at 33.0 µM 4% | [14]; at 100.0 µM 61%
active: [1]; at 100.0 µM 93% | [2]; at 100.0 µM 82% | [5]; [18] 84% | [5]; at 50.0 µM 93.3% | [5]; at 100.0 µM 89% | [15]; [18] 85% | [15]; at 50.0 µM 92.2% | [15]; at 100.0 µM 79% | [7]; [18] 92% | [7]; at 50.0 µM 92.2% | [10]; [18] 76% | [10]; at 50.0 µM 74.2% | [10]; at 100.0 µM 70% | [11]; at 100.0 µM 97% | [16]; at 100.0 µM 85% | [12]; at 100.0 µM 87% | [13]; [18] 88% | [13]; at 50.0 µM 81.2%

Source: PubChem BioAssay (NCI)
